# According to PubChem BioAssay (Tox21):
# Results filed as inconclusive are left out. Values without a mark were called inactive. Calls follow the shape of the dose curve; as a rule, active = well fitted inhibition curve with a large enough effect in the signal ratio in the repeat runs, with a control signal flat; inconclusive = weak or mixed curves, or effect the other way; inactive = flat fitted curve, though single readings scatter; the % refers to the signal ratio.
# Biological target: D(2) dopamine receptor (Homo sapiens) (UniProt P14416)
# Test: Dopamine D2 receptor (DRD2) small molecule antagonists, cell-based qHTS assay (AID 1963595)
# Conditions: HEK293-DRD2 cAMP HTRF antagonist mode; series mostly up to 92.4 µM; activity change, negative = inhibition: at the top concentration
# Procedure, shortened: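 HEK293 cells stably expressing DRD2, preincubated with 0.1 mM Ro20-1724 and compounds 10 min, were stimulated with 200 nM NKH477 plus 12 nM quinpirole for 30 min at room temperature; cAMP measured by HTRF (665/620 nm).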
# % is scaled to controls: 0 for no effect and ±100 for the full control effect.
# Sequence of D(2) dopamine receptor (Homo sapiens) (P14416 whole entry, looked up): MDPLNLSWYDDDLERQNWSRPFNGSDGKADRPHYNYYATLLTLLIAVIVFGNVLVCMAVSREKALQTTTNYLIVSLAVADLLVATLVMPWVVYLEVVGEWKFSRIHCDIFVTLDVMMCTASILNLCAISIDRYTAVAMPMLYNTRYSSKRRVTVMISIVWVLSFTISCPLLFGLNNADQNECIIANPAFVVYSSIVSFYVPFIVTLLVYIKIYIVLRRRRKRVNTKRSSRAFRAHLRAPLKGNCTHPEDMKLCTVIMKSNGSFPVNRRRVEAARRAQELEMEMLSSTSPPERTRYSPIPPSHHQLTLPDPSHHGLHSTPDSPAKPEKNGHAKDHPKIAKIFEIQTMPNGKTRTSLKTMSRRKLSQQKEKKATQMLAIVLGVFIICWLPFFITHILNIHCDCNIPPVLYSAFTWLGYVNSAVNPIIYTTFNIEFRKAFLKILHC
row,SMILES,"activity change, negative = inhibition"
1,CC1CCC(CO)CC1 (centres undefined),7.01%
2,Cc1c[nH]c(=S)[nH]c1=O,-1.64%
3,CC(=O)OC1C2(C)CCC(C2)C1(C)C (centres undefined),3.11%
4,COP(=O)(OC)OC(c1ccc(Cl)cc1)P(=O)(OC)OC (centres undefined),12.4% [at 42.5 µM]
5,CCC(Cl)CC(Cl)C(Cl)C(Cl)C(Cl)C(C)Cl (centres undefined),-0.674% [at 18.9 µM]
6,O=C(O)c1ccc(S(=O)(=O)O)cc1C(=O)O,0.523%
7,CCCOC(=O)CCCCC(=O)OCCC,-1.46%
8,CCCCCCC[N+](CC)(CC)CCCCc1ccc(Cl)cc1,-5.51% [at 42.5 µM]
9,O=C1CCCCCCCCCCCC(=O)OCCO1,-22.5%
10,CCCCCCCCCCl,22.6%
11,CC(C)CCCCCCOC(=O)C1CCCCC1C(=O)OCCCCCCC(C)C (centres undefined),-16.8%
12,O=S(=O)(O)c1cc(O)c2ccc(Nc3ccccc3)cc2c1,0.229%
13,SC1CCCC1,-0.346%
14,N#CCCN(CCO)CCO,0.454%
15,CC(C)O.CC(C)O.CCOC(=O)/C=C(\C)O.CCOC(=O)/C=C(\C)O.[Ti],-0.161%
16,Cn1cc(C(=O)[C@@H]2CCc3nc[nH]c3C2)c2ccccc21,2.19% [at 42.5 µM]
17,CC1=C(O)C(=O)CO1,9.77%

row,SMILES,"activity change, negative = inhibition"
1,O=C(OCC(COC(=O)c1cccnc1)(COC(=O)c1cccnc1)COC(=O)c1cccnc1)c1cccnc1,1.01% [at 42.5 µM]
2,NC(=O)N(O)[C@@H]1COc2cc(OCc3ccccc3)ccc21,-2.68%
3,CN1C(CSCC(F)(F)F)Nc2cc(Cl)c(S(N)(=O)=O)cc2S1(=O)=O (centres undefined),12.1% [at 42.5 µM]
4,CC[C@H](C)C(=O)O[C@H]1C[C@H](O)C=C2C=C[C@H](C)[C@H](CC[C@@H](O)C[C@@H](O)CC(=O)O)[C@H]21,-0.577%
5,CCCC(=O)O[C@]1(C(=O)COC(=O)CC)CC[C@H]2[C@@H]3CCC4=CC(=O)CC[C@]4(C)[C@H]3[C@@H](O)C[C@@]21C,-0.509% [at 18.9 µM]
6,CCN1C=CN(C)C1C (centres undefined),5.52%
7,CC1CCC(=O)C1=O (centres undefined),-0.291%
8,COc1ccc(CCN(C)CCCN2CCc3cc(OC)c(OC)cc3CC2=O)cc1OC,3.35% [at 42.5 µM]
9,CSc1ccc(C=O)cc1,-0.946%
10,OCCC1CCCCN1 (centres undefined),-4.87%
11,C=C(C)C(=O)OCCOc1ccccc1,12.1%
12,OCCCCCCCCCCCCBr,-4.57%
13,Cc1cc(O)c2c(O)c3c(O)cccc3cc2c1,5.43% [at 42.5 µM]
14,Cc1c(N)cccc1N,10.7%
15,Oc1cccc(Nc2ccccc2)c1,3.92%
16,NNC(=O)OCc1ccccc1,-5.82%
17,C[C@@H]1C[C@H]2[C@@H]3C[C@H](F)C4=CC(=O)C=C[C@]4(C)[C@@]3(F)[C@@H](O)C[C@]2(C)[C@@]1(O)C(=O)CO,0.542% [at 42.5 µM]
